V-ATPase pHluor = yeast V-ATPase proton transport regulation by pHLuorin | 0.37% of 350,000 active | S. cerevisiae, pHLuorin cytosolic pH fluorescence | response, % at 10 µM; in the data active = response mostly above about 7.3%, no sharp cut-off; inactive = mostly below about 5.4%; note: actives read high
MIN6 prolif = MIN6 beta-cell proliferation induction; MIN6 cells proliferation, ATPlite luminescence, 48 h; cells starved in 0.2% serum; 100% = growth in 10% serum; AID 2380; proliferation, % at 10 µM; 0.29% of 330,000 active;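 active = compounds whose signal lies at least 3.5 SD above the mean of all wells on their plate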;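 note: 0% = DMSO-treated cells in low-serum medium and 100% = 10% serum control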
DAGLB inh = blocks human DAGLB lipase activity; AID 504411; HEK293T DAGLB membrane lysate, EnzChek fluorogenic substrate; inhibition, % at 5.17 µM; 0.059% of 340,000 active; Q8NCG7; in the data active = inhibition above about 34%;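 note: 0% = enzyme with vehicle and 100% = wells lacking enzyme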
Rtt109 Vps75 = blocks Candida albicans Rtt109/Vps75 acetyltransferase activity. purified Rtt109/Vps75, ThioGlo CoA-SH fluorescence, 4 h. 0.16% of 330,000 active. inhibition, % at 34.9 µM;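 active = inhibition of at least 50% in every replicate; inconclusive = best replicate reaches 50% inhibition but some replicates fall short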
HDAC3 inhib = inhibitors of human histone deacetylase 3. O15379. inhibition, % at 8.3 µM. recombinant HDAC3, fluorogenic peptide/trypsin coupled, fluorescence. 0.15% of 320,000 active; in the data active = inhibition above about 26%, passing the limit was not always enough; inconclusive = no clear call, values can overlap the other calls
Target sequence (O15379 whole entry, looked up): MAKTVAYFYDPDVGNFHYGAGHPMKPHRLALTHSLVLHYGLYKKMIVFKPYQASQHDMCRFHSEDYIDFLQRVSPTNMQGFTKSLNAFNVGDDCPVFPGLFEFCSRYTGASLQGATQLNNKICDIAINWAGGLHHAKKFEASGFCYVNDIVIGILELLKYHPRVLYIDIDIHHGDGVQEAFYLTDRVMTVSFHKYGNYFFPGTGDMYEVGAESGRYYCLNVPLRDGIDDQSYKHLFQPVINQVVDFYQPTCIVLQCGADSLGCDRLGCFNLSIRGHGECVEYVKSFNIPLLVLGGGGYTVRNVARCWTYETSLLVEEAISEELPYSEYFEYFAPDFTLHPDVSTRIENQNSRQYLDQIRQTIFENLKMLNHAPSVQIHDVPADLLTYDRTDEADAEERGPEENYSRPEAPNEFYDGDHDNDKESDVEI
V-ATPase pH SP = yeast V-ATPase proton transport regulation; 2% of 980 active; S. cerevisiae pHLuorin cytosolic pH; shares compounds with V-ATPase pHluor; response, % at 10 µM; in the data active = response above about 24%;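 note: plate controls were vehicle wells for no effect and positive control wells for full effect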
Active calls of the source: *; ? = inconclusive; . = no result given. Sampled rows, rich in hits. Any-hit rate of the full collection: about 0.96%.

SMILES	V-ATPase pHluor	MIN6 prolif	DAGLB inh	Rtt109 Vps75	HDAC3 inhib	V-ATPase pH SP
O=C(N/N=C/c1cccc2ccccc12)c1ccc(CN2CCOCC2)cc1	-2.2	-0.1	-2.9	1.0	-0.4	.
CCCn1c(N)c(NCCN2CCOCC2)c(=O)n(CC(=O)NCc2ccccc2)c1=O	2.1	-3.7	0.2	-6.7	3.0	.
CCOC(=O)CSc1nc2cc(C(=O)NCC3CCCO3)ccc2c(=O)n1Cc1ccco1 (stereo not given)	2.5	-2.1	-0.1	11.1	4.3	.
COc1ccc(NC(=O)CSc2c3c(nc4ccccc24)CCCC3)c(OC)c1	1.9	0.0	-6.6	26.7	-4.8	.
O=C(Nc1cccc2ccccc12)c1cnsn1	-1.8	0.2	-0.2	-3.4	0.3	.
COc1cccc(NC(=O)C(OC(=O)/C=C/c2ccc3c(c2)OCO3)c2ccccc2)c1 (stereo not given)	10.8*	-2.5	-2.0	-12.8	1.2	-0.3
Cc1cc(C)nc(NC(=NCCc2c[nH]c3ccccc23)NC(=O)Nc2ccccc2)n1	-2.3	-4.2	-4.3	-4.5	5.3	.
O=C(Nc1ccc([N+](=O)[O-])cc1)c1ccccc1F	15.5*	1.7	1.6	-1.8	6.2	2.4
O=C(Nc1cccc(-c2cccc(F)c2)c1)C1CCN(C2CCOCC2)CC1	-2.7	-1.9	0.7	5.1	-0.8	.
Cc1cccc2nc(-c3cccnc3)c(NCCC(C)C)n12	11.8*	-1.1	-4.6	11.1	-1.8	-0.6
O=S1(=O)C=C(SCCN2CCCCC2)c2ccccc21	-2.4	-1.0	-0.2	1.2	2.1	2.7
Cc1ccc(OCc2cc(C(=O)NCC(C)(C)N3CCOCC3)no2)cc1C	8.2*	-3.8	-1.7	3.2	-2.1	-7.1
Cc1ccc(C(=O)c2ccc([N+](=O)[O-])cc2)c(C)c1	3.5	-0.1	-5.5	2.3	2.0	.
C[C@H](CO)N1C[C@H](C)[C@H](CN(C)C(=O)c2ccccc2)OCc2ccccc2-c2c(n(C)c3ccccc23)C1=O	0.8	.	0.3	.	.	.
CCOC(=O)C(NC(=O)NCc1cccc(C(F)(F)F)c1)(OCC)C(F)(F)F (stereo not given)	-0.1	3.1	-1.1	?	9.4	.
O=c1c2ccccc2ncn1-c1ccc(Cl)cc1	-4.1	1.9	-1.5	1.8	-4.9	3.6
c1ccc(CCC2CCCCN2Cc2cn[nH]c2-c2cc3ccccc3o2)nc1 (stereo not given)	-0.1	-1.6	-1.8	-2.6	-2.1	.
CCCNC(=O)c1ccccc1NC(=O)COc1cccc2c1OC(C)(C)C2	6.8	4.9	-1.7	5.0	.	.
Cc1occc1C(=O)Nc1c(F)cc(F)cc1Br	0.6	1.5	1.0	12.0	0.5	.
Cn1c(/N=C/c2ccccc2[N+](=O)[O-])nc2ccccc21	0.4	4.3	-2.2	1.1	7.5	.
COC(=O)c1cn(NC(=O)Cc2ccccc2Br)c(=O)c2ccccc12	9.1*	-0.1	-0.5	-4.2	-5.2	-2.7
Cc1cccc(C)c1NC(=O)CNC(=O)c1ccncc1	8.3*	-1.5	-0.4	22.7	-0.6	-2.0
CN1CCN(C(=O)c2c(O)c3cccc4c3n(c2=O)CC4)CC1	-0.1	0.5	-1.1	-3.2	3.4	.
CC(C)C[C@H](NC(=O)c1nc[nH]c1C(=O)N[C@@H](CC(C)C)C(=O)OC(C)(C)C)C(=O)OC(C)(C)C	-6.5	-8.6	-8.4	-2.6	1.0	.
COc1cc(CC(=O)OCC(=O)NC2CCCC2)cc(OC)c1OC	12.2*	0.3	-1.3	-4.3	.	-0.8
SMILES	V-ATPase pHluor	MIN6 prolif	DAGLB inh	Rtt109 Vps75	HDAC3 inhib	V-ATPase pH SP
O=C(N/N=C/c1cccc([N+](=O)[O-])c1)c1ccc(CN2CCOCC2)cc1	13.8*	-2.9	2.1	-2.7	-0.6	-5.9
C[C@H](CO)N1C[C@H](C)[C@@H](CN(C)S(=O)(=O)c2ccc(F)cc2)Oc2c(NC(=O)NC3CCCCC3)cccc2C1=O	12.9*	-2.4	-2.1	25.7	2.6	-0.3
COc1cccc(-c2noc(CCC(=O)Nc3cccnc3)n2)c1	0.0	1.7	-2.3	-0.5	1.0	.
CCN1C(=O)C(CC(=O)Nc2ccc(OC)cc2)N(CCCN2CCN(c3ccc(F)cc3)CC2)C1=S (stereo not given)	13.3*	-6.4	-7.3	4.6	1.4	2.8
COc1cc(NC(=O)CCn2c(=O)[nH]c3ccsc3c2=O)cc(OC)c1	7.7*	-1.7	1.4	-0.7	-2.8	1.8
CC1Cc2ccccc2N1S(=O)(=O)c1cccc(C(=O)NCCCn2ccnc2)c1 (stereo not given)	10.1*	-2.6	-1.0	-3.2	-3.7	-0.7
S=C(NCC1CCCO1)Nc1cccc(Cl)c1 (stereo not given)	-2.5	0.6	-0.2	0.9	3.2	.
COc1ccc(C)cc1NC(=O)C(OC(=O)CNC(=O)c1cccc(F)c1)c1ccccc1 (stereo not given)	10.2*	-1.1	-3.9	5.7	0.3	-0.1
COc1ccc(OC)c(-n2c(SCC(=O)NCc3ccco3)nnc2-c2c[nH]c3ccccc23)c1	12.4*	11.8	-1.5	3.0	3.0	-1.6
Cc1cc(=O)oc2n[nH]c(-c3ccccc3)c12	-2.3	-2.3	-0.2	0.5	-11.6	.
CCC(CC)c1nnc(NC(=O)Oc2ccccc2)s1	16.9*	-1.4	-0.5	-0.2	7.6	2.8
O=C(O)c1ccc(CS(=O)c2cccc(C(F)(F)F)c2)o1 (stereo not given)	-7.8	-1.6	-0.1	-0.2	-2.7	.
CCOC(=O)c1ccc(S(=O)(=O)NCC(C)(C)N2CCOCC2)cc1	-1.8	-3.2	1.2	-2.3	-3.8	.
CCc1c(C#N)c(=O)[nH]c(=O)n1-c1ccccc1	10.0*	-0.6	0.6	4.6	4.5	-1.4
CCOC(=O)C1=C(C)NC(C)=C(C(=O)OCC)C1C(=O)OCC(=O)NCc1ccccc1	-4.8	1.7	1.5	-5.6	-4.7	.
C[C@]12CC[C@@H]3c4ccc(O)cc4CC[C@H]3[C@@H]1CC[C@@H]2O	0.1	-6.1	1.2	9.5	-2.4	.
CCn1cnc2c1c(=O)n(CC(=O)OC(C)C(N)=O)c(=O)n2Cc1ccccc1 (stereo not given)	-4.0	-1.1	-3.5	12.3	1.1	.
COc1ccccc1C/C(N)=N/OC(=O)c1ccc2c(c1)OCO2	8.5*	-2.8	-1.2	.	-0.2	3.2
CC(C)=C1C2CCC1C1C(=O)N(c3ccc(C)c(C)c3)C(=O)C21 (stereo not given)	-3.5	-2.5	-0.6	4.4	2.4	.
Cc1c(-n2c(SCC(=O)O)nnc2-c2ccccc2Br)c(=O)n(-c2ccccc2)n1C	7.1*	-2.7	2.9	9.0	.	8.7
COC(C(=O)Nc1c(F)cccc1F)c1ccccc1 (stereo not given)	10.3*	-2.7	2.3	2.9	9.3	-6.7
COC(=O)c1cn(NC(=O)Cc2ccccc2OC)c(=O)c2ccccc12	1.4	2.6	-2.2	1.5	3.6	.
Cc1c(C)n2c3c(cccc13)CC2	6.0*	-1.6	-1.5	-14.8	1.4	0.9

Bioassay records deposited in PubChem BioAssay by several laboratories.
